# Measurements: PubChem BioAssay (EPA / NIEHS)
# Several values for one entry are separate records, joined by “and”; a condition that tells them apart may be missing. Identical values can stand only once. Results filed as inconclusive are left out. More than one record can exist for a structure, and the calls need not agree. Activity calls are given as the source filed them. Rule for the calls: active = hit-call score of the fitted dose curve at least 0.9, where 1 is the maximum; inconclusive = response in the unintended direction; inactive = score below 0.9.
# Biological target: frog Thyroid hormone Receptor alpha (TRa), thra-a (gene 397942) (UniProt P15204)
# Experiment: ATG_frTRa_XSP2: Attagene TRANS-FACTORIAL Multi-Species (XSP2) HepG2 Assay for frog Thyroid hormone Receptor alpha (TRa) (AID 2283839);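 for AC50: AC50 reflects induction of frog TRa-driven reporter mRNA above DMSO baseline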
# Procedure: ATG_XSP2_multi-species_TRANS is a cell-based, multiplexed assay created by modifying the existing Attagene TRANS-FACTORIAL system to include a panel of nuclear receptors from some or all the following species: human (Homo sapiens), mouse (Mus musculus), frog (Xenopus laevis), zebrafish (Danio rerio), chicken (Gallus gallus), and turtle (Chrysemys picta). The ECOTOX-FACTORIAL format uses HepG2, a human liver cell line, with measurements taken at 24 hours after chemical dosing in a 24-well plate. Xsp2 included 3 nM 6-alpha-fluorotestosterone and 1.5 nM norgestrel to stimulate the androgen receptor.ATG_frTRa_XSP2 is one of 29 assay components measured or calculated from the ATG_XSP2_multi-species_TRANS assay. It is designed to make measurements of mRNA induction, a form of inducible reporter, as detected with fluorescence intensity signals by Reverse transcription polymerase chain reaction (RT-PCR) and Capillary electrophoresis technology.The assay endpoint ATG_frTRa_XSP2 was analyzed in the positive analysis fitting direction relative to DMSO as the negative control and baseline of activity. Using a type of inducible reporter, measures of mRNA for gain-of-signal activity can be used to understand the reporter gene at the transcription factor-level as they relate to the gene TR. Furthermore, this assay endpoint can be referred to as a primary readout, because this assay has produced multiple assay endpoints where this one serves a reporter gene function. To generalize the intended target to other relatable targets, this assay endpoint is annotated to the nuclear receptor intended target family, where the subfamily is non-steroidal.
# Human liver HepG2 cells are transiently transfected with multiple reporter transcription units (MRTUs) in 6-well plates using FuGene 6 reagent (Roche; 3 ml FuGene/1 mg DNA). The MRTU constructs are regulated by a cis-regulating element (promoter). […] A major difference between the CIS and TRANS system is that in CIS activities of endogenous TFs are measured, whereas the TRANS assay evaluates changes in activities of exogenous, chimeric NR-Gal4 proteins. […] At the end of 24 hour incubation, total RNA was isolated using TriZol reagent (Invitrogen). The isolated RNA is then reverse-transcribed using oligo(dT) primer and Mo-MLV reverse transcriptase (Invitrogen) with DNAse I (Ambion) treatment for 30 min. The one-tenth of the produced cDNA was amplified by PCR using Taq DNA polymerase (Invitrogen) and two reporter sequence-specific primers. The PCR products were fluorescently labeled by primer extension with 6-arboxyfluorescein (6-FAM) 5'-labeled reporter sequence-specific primer (2 min at 95 C, 20 s at 68 C and 10 min at 72 C) and these products were digested with 5U of HpaI (New England Biolabs) for 2h at 37 C. The fragments were purified using Qiaquick PCR columns (Qiagen), analyzed on an ABI 3130xL genetic analyzer (Applied Biosystems) with peak positions identified by using a set of X-rhodamine (ROX)-labeled MapMarker1000 molecular weight standards (BioVentures). The raw capillary electrophoresis data was processed using Attagraph software (Attagene).
# Chain of frog Thyroid hormone Receptor alpha (TRa), thra-a (gene 397942) (P15204 whole entry, looked up): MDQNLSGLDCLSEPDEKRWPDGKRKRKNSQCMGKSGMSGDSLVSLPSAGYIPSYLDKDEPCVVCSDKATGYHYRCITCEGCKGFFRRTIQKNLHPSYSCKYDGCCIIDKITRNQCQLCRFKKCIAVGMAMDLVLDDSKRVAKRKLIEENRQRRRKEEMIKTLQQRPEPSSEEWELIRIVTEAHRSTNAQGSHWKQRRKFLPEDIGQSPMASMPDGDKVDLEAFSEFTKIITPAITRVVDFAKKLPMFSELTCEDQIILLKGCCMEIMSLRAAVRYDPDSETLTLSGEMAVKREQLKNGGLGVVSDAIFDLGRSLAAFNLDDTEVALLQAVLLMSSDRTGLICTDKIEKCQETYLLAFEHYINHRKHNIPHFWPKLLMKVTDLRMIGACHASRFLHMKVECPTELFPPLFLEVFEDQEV
SMILES,AC50,outcome
Oc1cc2ccccc2c2ccccc12,33.4 µM (active),inactive
c1ccc2c(c1)ccc1ccccc12,–,inactive
O=c1c(-c2ccc(O)cc2)coc2cc(O)ccc12,–,inactive
C#C[C@]1(O)CC[C@H]2[C@@H]3CCC4=CC(=O)CC[C@@H]4[C@H]3CC[C@@]21C,–,inactive
O=C(O)Cc1cc(I)c(Oc2cc(I)c(O)c(I)c2)c(I)c1,86.6 nM (active) and 15.1 nM (active),–
CC[C@H](c1ccc(O)cc1)[C@@H](CC)c1ccc(O)cc1,–,inactive
CCCOC(=O)c1ccc(O)cc1,–,inactive
CCC(=C(c1ccc(O)cc1)c1ccc(OCCN(C)C)cc1)c1ccccc1,–,inactive
CCC(C)(C)C1CCC(O)CC1 (stereo not given),–,inactive
